# From PubChem BioAssay (NCATS)
# Inconclusive results are not listed. A number with no mark means an inactive call. The source made the active and inactive calls. Calls follow the shape of the dose curve; as a rule, active = well fitted curve in the direction sought with a large enough effect; inconclusive = small, poorly fitted or top-dose-only effect, or another doubt; inactive = no such curve, though single readings can be large; an effect the other way counts as inactive or inconclusive.
# Key:
# [1] = Quantitative High-Throughput drug screen in 47 multiple myeloma cell lines against the NCATS MIPE library collection: KMS12BM_JCRB cell viability assay (AID 1918971); also: nearly all actives have a fitted effect of over 35% in size
# In short: (§1)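 Steps: seed 500 cells per well; pin-transfer MIPE 4.0 library; incubate 48 h at 37C, 5% CO2, humidified; add CellTiter-Glo, 5 min room temperature; read luminescence.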
# [2] = Quantitative High-Throughput drug screen in 47 multiple myeloma cell lines against the NCATS MIPE library collection: NCIH929_DSMZ cell viability assay (AID 1918978); also: nearly all actives have a fitted effect of over 35% in size
# In short: (§2)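 ATP-based luminescence (CellTiter-Glo, 5 min RT incubation) quantified surviving cells following two days' treatment with MIPE 4.0 agents at 37 °C, 5% CO2.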
# [3] = Quantitative High-Throughput drug screen in 47 multiple myeloma cell lines against the NCATS MIPE library collection: OCIMY1_PLB cell viability assay (AID 1918979); also: nearly all actives have a fitted effect of over 35% in size; as to viability: series mostly up to about 46 µM
# In short: as §2
# [4] = Quantitative High-Throughput drug screen in 47 multiple myeloma cell lines against the NCATS MIPE library collection: LP1_DSMZ cell viability assay (AID 1918982); also: nearly all actives have a fitted effect of over 35% in size
# In short: as §2
# [5] = Quantitative High-Throughput drug screen in 47 multiple myeloma cell lines against the NCATS MIPE library collection: KMS28PE_JCRB cell viability assay (AID 1918983); also: nearly all actives have a fitted effect of over 35% in size
# In short: as §2
# [6] = Quantitative High-Throughput drug screen in 47 multiple myeloma cell lines against the NCATS MIPE library collection: OPM1_PLB cell viability assay (AID 1918989); also: nearly all actives have a fitted effect of over 40% in size
# In short: as §2
# [7] = Quantitative High-Throughput drug screen in 47 multiple myeloma cell lines against the NCATS MIPE library collection: SKMM1_PLB cell viability assay (AID 1919863); details: SKMM1 myeloma viability, CellTiter-Glo ATP, 48 h; viability: active compounds read low; also: nearly all actives have a fitted effect of over 35% in size; as to viability: series mostly up to about 46 µM
# In short: as §2
# [8] = Quantitative High-Throughput drug screen in 47 multiple myeloma cell lines against the NCATS MIPE library collection: U266_ATCC cell viability assay (AID 1919864); also: nearly all actives have a fitted effect of over 35% in size
# In short: as §2
# [9] = Quantitative High-Throughput drug screen in 47 multiple myeloma cell lines against the NCATS MIPE library collection: KMS20_JCRB cell viability assay (AID 1918973); also: nearly all actives have a fitted effect of over 45% in size
# In short: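 CellTiter-Glo luminescence (ATP) after 48 h compound exposure, 37C/5% CO2; 500 cells/well; MIPE 4.0 approved/investigational drugs pinned in; DMSO = 100%, media only = 0% viability.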
# [10] = Quantitative High-Throughput drug screen in 47 multiple myeloma cell lines against the NCATS MIPE library collection: KMS26_JCRB cell viability assay (AID 1918975); also: nearly all actives have a fitted effect of over 45% in size
# In short: as §1
# [11] = Quantitative High-Throughput drug screen in 47 multiple myeloma cell lines against the NCATS MIPE library collection: MMM1_PLB cell viability assay (AID 1918976); also: nearly all actives have a fitted effect of over 35% in size
# In short: as §2
# [12] = Quantitative High-Throughput drug screen in 47 multiple myeloma cell lines against the NCATS MIPE library collection: MOLP8_DSMZ cell viability assay (AID 1918977); also: nearly all actives have a fitted effect of over 45% in size
# In short: as §2
# [13] = Quantitative High-Throughput drug screen in 47 multiple myeloma cell lines against the NCATS MIPE library collection: MM1S_ATCC cell viability assay (AID 1918980); also: nearly all actives have a fitted effect of over 45% in size
# In short: as §2
# [14] = Quantitative High-Throughput drug screen in 47 multiple myeloma cell lines against the NCATS MIPE library collection: MM1R_ATCC cell viability assay (AID 1918981); also: nearly all actives have a fitted effect of over 35% in size
# In short: as §2
# [15] = Quantitative High-Throughput drug screen in 47 multiple myeloma cell lines against the NCATS MIPE library collection: L363_DSMZ cell viability assay (AID 1918984); also: nearly all actives have a fitted effect of over 40% in size
# In short: as §2
# [16] = Quantitative High-Throughput drug screen in 47 multiple myeloma cell lines against the NCATS MIPE library collection: KMS34_JCRB cell viability assay (AID 1918985); also: nearly all actives have a fitted effect of over 40% in size
# In short: as §2
# [17] = Quantitative High-Throughput drug screen in 47 multiple myeloma cell lines against the NCATS MIPE library collection: XG6_PLB cell viability assay (AID 1919865); also: nearly all actives have a fitted effect of over 40% in size
# In short: as §2
# [18] = Quantitative High-Throughput drug screen in 47 multiple myeloma cell lines against the NCATS MIPE library collection: OCIMY7_PLB cell viability assay (AID 1918987); also: nearly all actives have a fitted effect of over 65% in size
# In short: as §2
# [19] = Quantitative High-Throughput drug screen in 47 multiple myeloma cell lines against the NCATS MIPE library collection: OCIMY5_PLB cell viability assay (AID 1918988); also: nearly all actives have a fitted effect of over 65% in size
# In short: as §2
# Potency is read from the fitted curve at half-maximal effect.
Compound,Potency [1],Potency [2],Potency [3],Potency [4],Potency [5],Potency [6],viability [7],Potency [8],Potency [9],Potency [10],Potency [11],Potency [12],Potency [13],Potency [14],Potency [15],Potency [16],Potency [7],Potency [17],Potency [18],Potency [19]
Cc1cccc(C#Cc2ccccc2)n1,18.7 µM (active),20.9 µM (active),inactive,inactive,inactive,8.33 µM (active),120%,inactive,–,–,–,–,–,–,–,–,–,–,–,–
CNC[C@H](O)c1ccc(O)c(O)c1,19.1 µM (active),inactive,38.2 µM (active),30.3 µM (active),13.6 µM (active),–,–,–,10.8 µM (active),10.8 µM (active),6.79 µM (active),8.55 µM (active),17.1 µM (active),6.05 µM (active),inactive,30.3 µM (active),12.1 µM (active),inactive,–,–
O=C(OC1C[C@H]2CC[C@@H](C1)[N+]21CCCC1)C(O)(c1ccccc1)c1ccccc1 (stereo partly specified),inactive,inactive,–,inactive,inactive,inactive,138%,–,–,inactive,–,inactive,inactive,inactive,inactive,–,–,–,inactive,–
COc1cc(Nc2c(C#N)cnc3cc(OCCCN4CCN(C)CC4)c(OC)cc23)c(Cl)cc1Cl,14.8 µM (active),3.72 µM (active),–,–,18.7 µM (active),2.64 µM (active),–,23.5 µM (active),1.32 µM (active),18.7 µM (active),–,–,29.6 µM (active),18.7 µM (active),1.66 µM (active),16.6 µM (active),23.5 µM (active),–,–,–
CC1Cc2ccccc2N1NC(=O)c1ccc(Cl)c(S(N)(=O)=O)c1 (stereo unspecified),inactive,inactive,inactive,inactive,–,inactive,–,6.62 µM (active),–,–,–,inactive,16.6 µM (active),inactive,–,inactive,–,inactive,–,–
Cc1cc2cc3c(C)cc(=O)oc3c(C)c2o1,16.6 µM (active),8.33 µM (active),–,inactive,–,–,–,11.8 µM (active),–,–,–,inactive,5.9 µM (active),20.9 µM (active),23.5 µM (active),inactive,26.4 µM (active),6.62 µM (active),–,8.33 µM (active)
CCCc1cc(=O)[nH]c(=S)[nH]1,inactive,inactive,–,inactive,inactive,inactive,115%,–,–,inactive,–,inactive,2.64 µM (active),–,–,inactive,–,–,–,–
Cc1cc(=O)c2c(O)c3c(O)cc(=O)c4c3c3c(cc(O)c1c23)C(C)(C)C=4O,4.69 µM (active),0.296 µM (active),–,5.9 µM (active),6.62 µM (active),–,–,–,0.0187 µM (active),6.62 µM (active),–,2.64 µM (active),–,4.18 µM (active),0.743 µM (active),13.2 µM (active),5.26 µM (active),–,–,8.33 µM (active)
CC(=O)O[C@H]1C(=O)[C@@]2(C)C([C@H](OC(=O)c3ccccc3)[C@]3(O)C[C@H](OC(=O)[C@H](O)[C@@H](NC(=O)c4ccccc4)c4ccccc4)C(C)=C1C3(C)C)[C@]1(OC(C)=O)CO[C@@H]1C[C@@H]2O (stereo partly specified),inactive,inactive,0.0187 µM (active),inactive,inactive,–,–,inactive,inactive,inactive,–,inactive,inactive,inactive,–,–,0.0033 µM (active),–,–,–
CC(C)C[C@H](NC(=O)[C@H](Cc1ccccc1)NC(=O)c1cnccn1)B(O)O,0.0148 µM (active),–,0.0053 µM (active),0.0118 µM (active),0.0093 µM (active),0.0083 µM (active),–,–,0.0148 µM (active),0.0148 µM (active),–,0.0093 µM (active),0.0066 µM (active),0.0047 µM (active),–,0.0083 µM (active),0.0372 µM (active),0.0074 µM (active),–,–
CCN(CC)C(=S)SSC(=S)N(CC)CC,0.0093 µM (active),–,0.0235 µM (active),0.0209 µM (active),0.0118 µM (active),0.001 µM (active),–,0.0059 µM (active),0.001 µM (active),0.0105 µM (active),–,0.0093 µM (active),0.0093 µM (active),0.0093 µM (active),inactive,0.0235 µM (active),0.0105 µM (active),–,0.001 µM (active),–
CCCCN(CCCC)CCC(O)c1cc2c(Cl)cc(Cl)cc2c2cc(C(F)(F)F)ccc12 (stereo unspecified),20.9 µM (active),–,inactive,–,23.5 µM (active),18.7 µM (active),–,inactive,–,inactive,–,–,inactive,–,inactive,–,–,26.4 µM (active),–,–
